Source: the antibiotic and cytotoxicity screens of Wong et al. (2023)
The whole screen tested about 39,000 compounds, of which about 3,300 (8.5%) were called active. Only a selection was taken, and actives are over-represented in it overall.

Each compound was assayed on HepG2 (assay: cytotoxicity call (relative viability < 0.9)). Conditions: 10 µM.
With Cc1ccc(S(=O)(=O)Nc2ccc3c(c2)C(=O)N([C@@H](C)CO)C[C@H](C)[C@H](CN(C)C(=O)NC2CCCCC2)OCCCC[C@H](C)O3)cc1 the cytotoxicity call was “inactive”. C[C@@H]1CN([C@H](C)CO)C(=O)CCCn2nncc2CO[C@@H]1CN(C)C(=O)Nc1ccccc1C(F)(F)F was tested, and the cytotoxicity call was “inactive”. COCCOC(=O)N1C(=O)[C@@]2(c3cc(C#CC4(O)CCCCCC4)ccc31)[C@H](C(=O)N1CCCCCCC1)[C@H]1C(=O)O[C@H](c3ccccc3)[C@H](c3ccccc3)N1[C@@H]2c1ccc(OCCO)cc1 was tested, and the cytotoxicity call was “active”. C[C@H]1CN([C@@H](C)CO)S(=O)(=O)c2ccc(-c3cccc(F)c3)cc2O[C@H]1CN(C)S(C)(=O)=O was tested, and the cytotoxicity call was “inactive”. CCCC#Cc1ccc2c(c1)O[C@@H](CN(C)S(=O)(=O)c1cccc(OC)c1)[C@@H](C)CN([C@H](C)CO)S2(=O)=O was tested, and the cytotoxicity call was “inactive”. With C[C@H](CO)N1C[C@H](C)[C@H](CN(C)Cc2ccc3c(c2)OCO3)OCCCC[C@H](C)Oc2ccc(NC(=O)Nc3cccc4ccccc34)cc2C1=O the cytotoxicity call was “active”. With C[C@H]1CN([C@@H](C)CO)C(=O)c2cc(NC(=O)Nc3ccc(C(F)(F)F)cc3)ccc2O[C@@H]1CN(C)S(=O)(=O)c1ccc(F)cc1 the cytotoxicity call was “inactive”. O=C(C[C@H]1CC[C@H]2[C@@H](COC[C@H](O)CN2C(=O)Nc2ccc(Cl)c(Cl)c2)O1)NCc1ccc(Cl)c(Cl)c1 was tested, and the cytotoxicity call was “inactive”. C[C@H]1CN([C@@H](C)CO)C(=O)c2c(c3ccccc3n2C)-c2ccccc2CO[C@H]1CN(C)C(=O)Nc1ccc(-c2ccccc2)cc1 was tested, and the cytotoxicity call was “active”. With C[C@H]1CN([C@@H](C)CO)S(=O)(=O)c2ccc(C#Cc3cccnc3)cc2O[C@@H]1CN(C)C(=O)CN(C)C the cytotoxicity call was “inactive”. In the case of C#CCN1C(=O)N(C(=O)c2ccccc2)[C@@H]2c3ccccc3O[C@@]1(COCc1ccc(OC)cc1)[C@@H]2CO[Si](C)(C)C(C)(C)C, the cytotoxicity call is reported as “inactive”. In the case of COc1ccccc1-c1ccc2c(c1)O[C@@H](CN(C)C(=O)c1ccncc1)[C@H](C)CN([C@@H](C)CO)S2(=O)=O, the cytotoxicity call is reported as “inactive”. With C[C@H](CO)N1C[C@H](C)[C@@H](CN(C)C(=O)Nc2cccc3ccccc23)Oc2ccc(NS(=O)(=O)c3cccs3)cc2CC1=O the cytotoxicity call was “inactive”. For Cc1noc(C)c1NC(=O)Nc1ccc2c(c1)CC(=O)N([C@H](C)CO)C[C@@H](C)[C@H](CN(C)S(C)(=O)=O)O2, the cytotoxicity call was “inactive”. In the case of C[C@H]1CN([C@@H](C)CO)S(=O)(=O)c2ccc(C3=CCCC3)cc2O[C@@H]1CN(C)S(=O)(=O)c1cn(C)cn1, the cytotoxicity call is reported as “inactive”. In the case of C[C@H]1CN([C@@H](C)CO)C(=O)c2cccc(NC(=O)Nc3ccc(F)cc3)c2O[C@@H]1CN(C)Cc1ccc(-c2ccccc2)cc1, the cytotoxicity call is reported as “inactive”. With C[C@@H]1CN([C@H](C)CO)C(=O)Cc2cc(NC(=O)Nc3ccc(C(F)(F)F)cc3)ccc2O[C@H]1CN(C)C(=O)Nc1ccccc1 the cytotoxicity call was “inactive”. For Nn1c(-c2ccncc2)n[nH]c1=S, the cytotoxicity call was “inactive”. Cc1ccc(S(=O)(=O)N(C)C[C@@H]2Oc3ccc(NC(=O)Cn4cnnn4)cc3C(=O)N([C@H](C)CO)C[C@@H]2C)cc1 was tested, and the cytotoxicity call was “inactive”. CC(C)NC(=O)Nc1ccc2c(c1)CC(=O)N([C@@H](C)CO)C[C@@H](C)[C@@H](CN(C)Cc1ccc(Oc3ccccc3)cc1)O2 was tested, and the cytotoxicity call was “inactive”. For C[C@H]1CCCCO[C@H](CN(C)S(=O)(=O)c2ccccc2)[C@@H](C)CN([C@@H](C)CO)C(=O)c2cc(NC(=O)C3CCCCC3)ccc2O1, the cytotoxicity call was “inactive”. For Cc1ccc(-c2cnc3c(c2)C(=O)N([C@H](C)CO)C[C@H](C)[C@@H](CN(C)C(=O)Cc2cccnc2)O3)cc1, the cytotoxicity call was “inactive”. In the case of COC(=O)Nc1nc2cc(C(=O)c3ccccc3)ccc2[nH]1, the cytotoxicity call is reported as “active”. In the case of C[C@H](NC(=O)C[C@@H]1C[C@@H]2c3cc(NC(=O)Nc4ccc(C(F)(F)F)cc4)ccc3O[C@@H]2[C@H](CO)O1)c1ccccc1, the cytotoxicity call is reported as “inactive”. In the case of C[C@@H]1CCCCO[C@H](CN(C)Cc2ccc(C(=O)O)cc2)[C@H](C)CN([C@H](C)CO)C(=O)c2cc(NC(=O)Nc3ccc4c(c3)OCO4)ccc2O1, the cytotoxicity call is reported as “inactive”. In the case of Cc1ccc(S(=O)(=O)NCCC(=O)N2CCOCCOCCOCC2)cc1, the cytotoxicity call is reported as “inactive”. In the case of CCN(CC)CCNc1nc(=O)[nH]nc1C, the cytotoxicity call is reported as “inactive”. For CC(C)CC#Cc1ccc2c(c1)O[C@H](CN(C)C(=O)c1cccnc1)[C@@H](C)CN([C@@H](C)CO)S2(=O)=O, the cytotoxicity call was “inactive”. C[C@@H]1CN([C@H](C)CO)S(=O)(=O)c2ccc(C#CCN(C)C)cc2O[C@H]1CN(C)C(=O)CN(C)C was tested, and the cytotoxicity call was “inactive”. With NCC(O)c1ccc(O)c(O)c1.O=C(O)C(O)C(O)C(=O)O (stereo not given) the cytotoxicity call was “active”. COc1ccc(NC(=O)Nc2ccc3c(c2)C(=O)N([C@H](C)CO)C[C@@H](C)[C@@H](CN(C)Cc2ccc4c(c2)OCO4)OCCCC[C@@H](C)O3)cc1 was tested, and the cytotoxicity call was “active”. For Cc1noc(C)c1S(=O)(=O)Nc1cccc2c1O[C@@H](CN(C)CC1CC1)[C@@H](C)CN([C@H](C)CO)C2=O, the cytotoxicity call was “inactive”. O=C(CCCN1CC=C(n2c(=O)[nH]c3ccccc32)CC1)c1ccc(F)cc1 was tested, and the cytotoxicity call was “inactive”. In the case of C=CCC[C@H](Cc1ccc(F)cc1)C(=O)OC[C@@H](Cc1c[nH]c2ccccc12)NC(=O)[C@@H](CC=C)CC(=O)N(CCO)Cc1ccccc1, the cytotoxicity call is reported as “active”. C[C@H]1CN([C@@H](C)CO)C(=O)Cc2cc(NC(=O)Cc3cn(C)c4ccccc34)ccc2O[C@@H]1CN(C)Cc1ccc(C(F)(F)F)cc1 was tested, and the cytotoxicity call was “active”. In the case of C[C@H]1CN([C@@H](C)CO)C(=O)c2cc(NC(=O)Nc3ccc(F)cc3)ccc2O[C@@H]1CN(C)C(=O)Nc1ccc(C(F)(F)F)cc1, the cytotoxicity call is reported as “inactive”. In the case of C[C@@H]1CN([C@H](C)CO)C(=O)CCCn2nncc2CO[C@H]1CN(C)S(=O)(=O)c1ccc(Oc2ccccc2)cc1, the cytotoxicity call is reported as “inactive”. With C[C@@H]1CCCCO[C@@H](CN(C)S(=O)(=O)c2ccccc2)[C@@H](C)CN([C@H](C)CO)C(=O)c2cc(NC(=O)Nc3ccc4c(c3)OCO4)ccc2O1 the cytotoxicity call was “inactive”. For CS(=O)(=O)N1C[C@H](NC(=O)c2cnccn2)[C@H]2OCCC[C@H]21, the cytotoxicity call was “inactive”. With C[C@H]1CN([C@@H](C)CO)C(=O)c2cccc(NC(=O)C3CC3)c2O[C@@H]1CN(C)C(=O)NC1CCCCC1 the cytotoxicity call was “inactive”. With COc1ccc(cc1)CN1C[C@]2(CCN(CC2)Cc2ccccc2OC)c2c([nH]c3cc(ccc23)OC)[C@@H]1CO the cytotoxicity call was “inactive”. For C[C@H](NC(=O)[C@@H]1CCCC[C@H]1C(=O)O)c1ccccc1.C[C@H](NC(=O)[C@H]1CCCC[C@H]1C(=O)O)c1ccccc1, the cytotoxicity call was “inactive”. For CC(C)NC(=O)N[C@H]1CC[C@H](CCN)O[C@H]1CO, the cytotoxicity call was “inactive”. With COc1ccc(CNC(=O)N(C)C[C@@H]2OCc3ccccc3-c3c(n(C)c4ccccc34)C(=O)N([C@@H](C)CO)C[C@H]2C)cc1 the cytotoxicity call was “inactive”. For C[C@@H]1CCCCO[C@@H](CN(C)S(=O)(=O)c2ccccc2)[C@@H](C)CN([C@@H](C)CO)C(=O)c2cc(NC(=O)Nc3ccc(C(F)(F)F)cc3)ccc2O1, the cytotoxicity call was “inactive”. For O=C1/C(=C/c2cn(-c3ccccc3)nc2-c2ccc(OCc3ccccc3)cc2)SC(=S)N1CCS(=O)(=O)O, the cytotoxicity call was “inactive”. In the case of COc1ccc(S(=O)(=O)N(C)C[C@@H]2OCCCC[C@@H](C)Oc3ccc(NS(=O)(=O)c4ccc(Cl)cc4)cc3C(=O)N([C@@H](C)CO)C[C@@H]2C)cc1, the cytotoxicity call is reported as “inactive”. COc1ccc(S(=O)(=O)N(C)C[C@@H]2Oc3ccc(NC(=O)NC(C)C)cc3CC(=O)N([C@H](C)CO)C[C@@H]2C)cc1 was tested, and the cytotoxicity call was “inactive”. For CC(C)NC(=O)Nc1ccc2c(c1)C(=O)N([C@H](C)CO)C[C@H](C)[C@H](CN(C)S(=O)(=O)c1cccs1)O2, the cytotoxicity call was “inactive”. With C[C@H]1CN([C@@H](C)CO)C(=O)Cc2cc(NC(=O)Cc3ccccc3)ccc2O[C@H]1CN(C)Cc1ccc(Oc2ccccc2)cc1 the cytotoxicity call was “active”.
